DAX1 StAR inh: blocks DAX1 repression of SF-1 activated StAR promoter; 1.1% of 370,000 active; HEK293T StAR-luciferase reporter, SF-1/DAX-1 repression relief; AID 652010; inhibition, % at 6.8 µM;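 active = inhibition above the mean over all tested compounds plus 3 SD, cut at about 3.6% in these data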;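 also: higher inhibition means more luminescence from relief of DAX-1 repression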
ssDAF12 agonist: activates DAF-12 receptor from parasite S. stercoralis. HEK293 ssDAF-12/GRIP1 lit1-tk-luc reporter, luminescence; % of 3 µM dafachronic acid response. activation, % at 6.8 µM. 1% of 370,000 active;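 active = activation above the mean over all tested compounds plus 3 SD, cut at about 0.9% in these data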
hgDAF12 agonist: hgDAF-12 agonism, primary luciferase screen; HEK293 GAL4-hgDAF12 UAS-luciferase reporter, agonist luminescence; normalized to butyrate control; activation, % at 6.8 µM; 1.8% of 370,000 active; AID 687014;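 active = activation above a cutoff set at the mean of all screened compounds plus 3 SD, cut at about 10% in these data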
Wnt bcat act: activators of Wnt/beta-catenin signaling | Wnt/beta-catenin reporter cell assay, activator, plate reader | activation, % at 9.35 µM | 1.2% of 300,000 active; in the data active = activation above about 30%, passing the limit was not always enough; inconclusive = no clear call, values can overlap the other calls
hcDAF-12 act: H. contortus DAF-12 activation, primary screen. 1.4% of 370,000 active. activation, % at 6.8 µM. HEK293 hcDAF-12 lit1-tk-luc reporter, luminescence; 0% DMSO, 100% Δ7-dafachronic acid;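 active = activation above the mean of all tested compounds plus 3 SD, cut at about 5.5% in these data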
esBAF inh: blocks esBAF chromatin remodeling in mouse ES cells. reporter increase, % at 12.5 µM. Bmi1-luciferase knock-in reporter, 24 h; 100% = twice the neutral-well signal. 2% of 350,000 active; in the data active = activation above about 40%; inconclusive = no clear call, values can overlap the other calls;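 also: a rise in the Bmi1 reporter signal indicates esBAF inhibition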
LXRb hcDAF ctr: activates human LXR-beta, counter-screen for hcDAF-12 agonists; 3,400 tested, under 10 active; activation, % at 6.8 µM; HEK293 Gal4-LXR tk-luc reporter, luminescence, 24 h; normalized: DMSO 0%, positive control 100%; shares compounds with hcDAF-12 act;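 active = mean percent activation of the reporter above a cutoff set as the average over tested compounds plus their standard deviation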
Target sequence (P55055 whole entry, looked up, the tested form may be a part): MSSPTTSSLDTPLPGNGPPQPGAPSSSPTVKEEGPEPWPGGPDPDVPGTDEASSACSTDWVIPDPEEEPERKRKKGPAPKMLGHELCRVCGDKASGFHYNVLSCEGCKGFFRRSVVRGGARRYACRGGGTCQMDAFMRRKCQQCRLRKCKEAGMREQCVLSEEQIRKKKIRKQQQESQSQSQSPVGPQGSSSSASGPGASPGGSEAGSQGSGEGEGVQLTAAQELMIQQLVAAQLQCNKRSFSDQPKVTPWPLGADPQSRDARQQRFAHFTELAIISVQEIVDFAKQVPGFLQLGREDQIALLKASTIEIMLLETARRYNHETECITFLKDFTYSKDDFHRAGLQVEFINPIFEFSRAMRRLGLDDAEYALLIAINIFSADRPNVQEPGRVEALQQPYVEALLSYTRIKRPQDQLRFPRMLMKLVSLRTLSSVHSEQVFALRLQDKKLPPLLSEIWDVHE
hcDAF12 conf: hcDAF-12 agonism, confirmation assay. AID 743032. 61% of 3,400 active. HEK293 hcDAF-12 lit1-tk-luc reporter, luminescence; % of Δ7-dafachronic acid response. activation, % at 6.8 µM. shares compounds with hcDAF-12 act;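 active = mean activation across triplicate tests above the threshold derived from the earlier primary screen, cut at about 5.5% in these data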
Numbers stand for hits; – = inactive; ? = inconclusive; · = no result shown. Only some compounds are listed: those with a hit (about 4.2% of all), similar ones and a draw of the others.

SMILES	DAX1 StAR inh	ssDAF12 agonist	hgDAF12 agonist	Wnt bcat act	hcDAF-12 act	esBAF inh	LXRb hcDAF ctr	hcDAF12 conf
CO[C@@H]1CN(C)C(=O)c2cc(NS(C)(=O)=O)ccc2OC[C@H](C)N(C)C[C@@H]1C	·	·	·	·	·	–	·	·
CCOC(=O)c1ccc(/C=C2/C=C(c3ccccc3)N(c3ccc(Cl)c(C(=O)O)c3)C2=O)cc1	–	–	–	–	8.4	·	–	–
C/C(=N\Nc1ccccc1[N+](=O)[O-])c1ccccc1O	–	–	–	–	6.9	?	–	14.4
Cc1cccc2sc(NNC(=O)c3ccc4c(c3)OCCO4)nc12	–	–	–	–	9.4	–	–	–
COc1ccc(NC(=O)c2ccccc2NC(=O)c2ccccc2)cc1	–	–	–	–	–	–	·	·
C#Cc1ccc2c(c1)COc1c3ccccc3nn1-2	–	1.8	12.3	–	11.2	–	–	8.3
CCOC(=O)C1=NN(c2ccccc2)C2=NC(C)=C(C(=O)OC)C(c3ccc(C)cc3)N12 (stereo unspecified)	–	–	–	·	8.3	·	–	–
COc1cc(/C=N/N=C(/N)c2nonc2N)cc(Br)c1OCc1ccccc1C	–	–	–	–	–	·	·	·
O=C(CCl)NNC(=O)c1c(O)c2ccccc2[nH]c1=O	–	–	–	–	–	–	·	·
C[C@@H]1CN([C@@H](C)CO)C(=O)c2cccc(NC(=O)Nc3ccccc3)c2O[C@@H]1CN(C)Cc1ccncc1	·	·	·	·	·	–	·	·
C[C@H]1CCCCO[C@@H](CN(C)S(=O)(=O)c2cn(C)cn2)[C@@H](C)CN([C@@H](C)CO)C(=O)c2cc(NS(=O)(=O)c3ccc(Cl)cc3)ccc2O1	·	·	·	·	·	–	·	·
N#CC(C#N)=Cc1cc2ccccc2nc1N1CCCCC1	–	–	–	–	7.1	·	–	–
C/C(C/C(C)=C1/SC(=S)NC1=O)=C1\SC(=S)NC1=O	–	–	–	–	6.8	·	–	–
O=C1/C(=C/Nc2cccc([N+](=O)[O-])c2)CCc2ccccc21	–	–	16	90	8.1	·	–	5.8
Cc1ccc(S(=O)(=O)N(C)C[C@@H]2Oc3ccc(NC(=O)CCCCCC(=O)Nc4ccccc4N)cc3CC(=O)N([C@H](C)CO)C[C@@H]2C)cc1	·	·	·	·	·	–	·	·
CC1CC(=O)Nc2ccccc2N1C(=O)Nc1ccc(F)cc1F (stereo unspecified)	–	–	–	–	–	–	·	·
CCOc1ccc(-n2nc3cc(C)c(N)cc3n2)cc1	–	1.8	12	–	7.5	–	–	8.8
Oc1ccc(/C=N/Nc2ccc(C(F)(F)F)cn2)c(O)c1	–	–	–	–	–	·	·	·
COc1ccccc1NC(=O)N1C[C@H](O)COC[C@@H]2O[C@H](CC(=O)NCCc3ccncc3)CC[C@H]21	·	·	·	·	·	–	·	·
CCCN1C=CC(=CC=C(C#N)C#N)C=C1	–	–	–	–	–	·	·	·
C/C(=N\NC(=O)c1ccc2c(c1)OCO2)c1ccc(O)cc1	–	–	–	–	–	·	·	·
COc1ccccc1C(=O)Nc1ccc2ccccc2c1	–	1.6	14	–	20	·	–	12
O=C1OCC(CO)(CO)N=C1NNc1ccccc1Cl	–	–	–	–	9.0	–	–	–
O=C(N/N=C/c1ccc2c(c1)OCO2)c1ccc(Cl)cc1Cl	–	–	–	–	–	–	·	·
Cc1ccc(C(=O)C[n+]2ccc3ccccc3c2)cc1	–	1.3	–	–	6.7	–	–	–
SMILES	DAX1 StAR inh	ssDAF12 agonist	hgDAF12 agonist	Wnt bcat act	hcDAF-12 act	esBAF inh	LXRb hcDAF ctr	hcDAF12 conf
CC(=O)Nc1sc2c(c1-c1nc3ccccc3s1)CCN(C)C2	·	–	–	·	14	·	–	9.4
COc1ccc(S(=O)(=O)Nc2cccc3c2O[C@H](CN(C)C(=O)NC2CCCCC2)[C@H](C)CN([C@@H](C)CO)C3=O)cc1	·	·	·	·	·	–	·	·
C[C@@H]1CN([C@H](C)CO)C(=O)c2cc(NC(=O)Nc3ccccc3)ccc2O[C@@H](C)CCCCO[C@H]1CN(C)C	·	·	·	·	·	–	·	·
O=c1oc2c(O)cccc2cc1-c1nc2ccccc2[nH]1	–	–	–	36	8.1	–	–	–
COc1ccc(C(CNC(=O)c2ccc(C)o2)N2CCOCC2)cc1 (stereo unspecified)	–	–	–	–	–	–	·	·
CCNC(=S)N/N=C/c1c(C)nn(-c2cccc(Cl)c2)c1Cl	–	–	–	–	–	·	·	·
CCCC#Cc1ccc2c(c1)O[C@@H](CN(C)C(C)=O)[C@H](C)CN([C@H](C)CO)S2(=O)=O	·	·	·	·	·	–	·	·
Cn1nnc2cc(C(=O)Nc3ccc(Cl)cc3)ccc21	–	–	–	–	–	·	·	·
COc1ccc(NC(=O)c2cccnc2)cc1	–	–	–	–	–	–	·	·
COc1ccc(OC)c(Nc2ccc(C(=O)O)cc2[N+](=O)[O-])c1	–	–	–	–	8.4	·	–	–
c1ccn(-c2ccc(-c3ccn[nH]3)cc2)c1	–	2.2	13	–	10	·	–	–
C=CCSc1nc(C)c(CC(=O)OCCCC)c(=O)[nH]1	–	–	–	–	–	–	·	·
O=C(CSCC(=O)N1CCCCC1)Nc1nc(-c2cccs2)cs1	–	–	–	–	9.1	–	–	6.0
S=C(N/N=C/c1ccc(Cl)cc1)N1CCOCC1	–	–	13	·	7.2	–	–	–
O=C(N[C@@H]1CC[C@@H](CCNS(=O)(=O)c2ccc(F)cc2)O[C@@H]1CO)C1CCCC1	·	·	·	·	·	–	·	·
Clc1ccc(/C=C/c2nc3ccccc3[nH]2)c(Cl)c1	–	1.2	–	·	12	–	–	17
COc1ccccc1C(=O)N/C(N)=N/c1nc2ccccc2o1	–	1.1	–	–	7.0	51	–	8.6
Clc1nc2ccccc2nc1-c1ccccc1	–	–	–	–	–	–	·	·
CC1C=NC(S(=O)(=O)N2CC[C@@H]3[C@@H](CO)N(C)c4ccc(-c5cccc(F)c5)cc4[C@@H]32)=N1 (stereo partly specified)	·	·	·	·	·	–	·	·
O=C(Nc1ccccn1)c1onc2c1CCCC2	–	–	–	·	8.0	–	–	5.8
Nc1ccc2nc(-c3ccccc3)sc2c1	–	–	11	–	9.7	–	–	7.1
COc1ccccc1C(=O)NNC(=O)c1ccccc1Br	–	–	–	–	8.4	–	–	–

Screens from PubChem.
